PubChem BioAssay
Inconclusive results are not listed. Calls of active or inactive are those of the source.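 Rule for the calls, unless noted: active = viability at or below 10% of carrier control in both of two separate runs; inconclusive = viability at or below 10% in only one of the two runs; inactive = the rest.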

Columns and labels:
[1] = reducers of endogenous Her2 protein level, primary screen, SKBR3 breast tumor cells, AlphaScreen, ATP viability (AID 461;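 active = Her2 level under about 52% in both replicate screens, with viability over 70% of control, limit read from the data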;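 for Her2 level: lower value means less Her2 protein in the cells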;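 for viability: percent of carrier control wells set as 100% viability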); conditions: 18-24 h, measured here: SKBR3 viability, ATP luminescence, at 10 µM
[2] = target: Receptor tyrosine-protein kinase erbB-2 (Homo sapiens) (UniProt P04626); assay: as above; conditions: 18-24 h, at 10 µM, stronger effect = lower value
Chain of Receptor tyrosine-protein kinase erbB-2 (Homo sapiens) (P04626 whole entry, looked up): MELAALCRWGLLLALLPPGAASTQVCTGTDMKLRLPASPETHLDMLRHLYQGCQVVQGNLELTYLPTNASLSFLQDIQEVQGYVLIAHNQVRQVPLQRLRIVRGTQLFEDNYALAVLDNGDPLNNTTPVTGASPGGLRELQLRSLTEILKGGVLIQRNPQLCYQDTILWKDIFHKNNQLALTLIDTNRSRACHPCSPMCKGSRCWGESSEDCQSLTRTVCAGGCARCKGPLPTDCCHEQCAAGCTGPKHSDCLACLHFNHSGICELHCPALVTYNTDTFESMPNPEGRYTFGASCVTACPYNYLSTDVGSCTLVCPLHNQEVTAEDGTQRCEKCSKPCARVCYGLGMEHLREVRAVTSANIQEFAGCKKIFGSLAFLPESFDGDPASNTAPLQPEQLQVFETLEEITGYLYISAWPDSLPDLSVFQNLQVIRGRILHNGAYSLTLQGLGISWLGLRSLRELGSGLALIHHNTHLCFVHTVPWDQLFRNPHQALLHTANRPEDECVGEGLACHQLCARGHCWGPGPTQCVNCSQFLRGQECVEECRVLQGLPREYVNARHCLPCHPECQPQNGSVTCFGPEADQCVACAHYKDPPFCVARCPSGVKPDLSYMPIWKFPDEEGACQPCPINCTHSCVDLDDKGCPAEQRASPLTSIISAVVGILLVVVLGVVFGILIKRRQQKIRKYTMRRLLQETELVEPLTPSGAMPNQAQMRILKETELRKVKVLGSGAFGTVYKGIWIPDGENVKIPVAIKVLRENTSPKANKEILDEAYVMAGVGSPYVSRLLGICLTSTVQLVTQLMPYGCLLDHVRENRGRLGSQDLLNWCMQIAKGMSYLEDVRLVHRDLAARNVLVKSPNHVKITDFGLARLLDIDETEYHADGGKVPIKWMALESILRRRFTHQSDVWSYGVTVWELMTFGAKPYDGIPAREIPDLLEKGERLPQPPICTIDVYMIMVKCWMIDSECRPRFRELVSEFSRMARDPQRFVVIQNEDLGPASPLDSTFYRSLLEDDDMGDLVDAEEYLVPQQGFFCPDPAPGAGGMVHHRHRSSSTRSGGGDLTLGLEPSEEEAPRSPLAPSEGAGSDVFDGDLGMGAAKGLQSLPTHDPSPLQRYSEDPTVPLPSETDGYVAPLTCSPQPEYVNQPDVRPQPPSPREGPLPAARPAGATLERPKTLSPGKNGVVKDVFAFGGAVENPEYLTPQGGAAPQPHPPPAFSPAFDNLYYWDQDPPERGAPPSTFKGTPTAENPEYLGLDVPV

[3] = SK-BR-3 cell growth inhibitors, pilot screen, 24 h, human (AID 572); conditions: SK-BR-3 viability, CellTiter-Glo luminescence, at 10 µM, stronger effect = lower value;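 note: compound exposure lasted between 18 and 24 h rather than exactly 24 h; 100% = carrier-treated control wells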
[4] = HUVEC growth inhibition – cell-based, human, primary screen (AID 575;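 active = viability at or below 30% in both replicate assays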;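 note: 100% = median of untreated cell wells with 0.1% DMSO on each plate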); conditions: HUVEC proliferation, CellTiter-Glo luminescence, 72 h; at 10 µM; stronger effect = lower value
[5] = growth inhibitors of H69AR lung tumor, primary screen, human, duplicate replicates (AID 580;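 active = viability at or under a set limit in both replicates, limit being median viability minus 3 SD, cut at about 48% in these data, passing the limit was not always enough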;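 note: 100% = mean luminescence of untreated wells and 0% = no signal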); conditions: H69AR lung tumor cells viability, ATP luminescence, 72 h; at 10 µM; stronger effect = lower value
[6] = reversal of MRP1-mediated doxorubicin resistance, pilot screen, H69AR cells, doxorubicin co-treatment (AID 601;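 active = viability loss from added drug above about 55%, and viability with drug at most 40%, in both replicates, limit read from the data, passing the limit was not always enough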); conditions: CellTiter-Glo, 72 h, at 10 µM; for differential viability (reversal): stronger effect = higher value
[7] = 384-well plate pilot, post-Golgi transport modulator project, inhibition of yeast transport mutant growth (AID 636; in the data active = inhibition above about 31%); conditions: absorbance 615 nm, about 18 h, stronger effect = higher value
[8] = growth suppression of yeast trafficking mutant, preliminary HTS, modulators of trafficking downstream of Golgi apparatus project, 1536-format plate, OD 615 nm (AID 637; in the data active = inhibition above about 30%); conditions: yeast transport mutant growth, absorbance 615 nm, 18 h; stronger effect = higher value
[9] = OD615 S. cerevisiae growth inhibition, permissive medium, pilot counter-assay, permissive growth control for S. cerevisiae lifespan shortening project (AID 705;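 active = growth inhibition above 25% in both replicates, a cutoff set 3 SD above the mean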); conditions: OD615, 24 h, at 10 µM, stronger effect = higher value
[10] = Restrictive medium S. cerevisiae growth inhibition, OD615, pilot screen of yeast lifespan reduction project, restrictive growth control (AID 706;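 active = growth inhibition above a set limit, 3 SD over mean compound inhibition, in both replicates, cut at about 43% in these data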;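 note: modified DeaD lifespan yeast strain shifted to restrictive glucose medium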); conditions: OD615, 48 h, at 10 µM, stronger effect = higher value
[11] = viability gain of MRP-1-high H69AR cells under doxorubicin, pilot screen, MRP-1 activator project, CellTiter-Glo, duplicate (AID 807;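 active = viability increase at or above a cutoff of the median across tested compounds plus 3 SD, cut at about 8.5% in these data, passing the limit was not always enough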;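 note: compound pretreatment 18-22 h then 72 h combined with doxorubicin; 0% = doxorubicin alone and 100% = vehicle without doxorubicin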); conditions: H69AR viability with doxorubicin, CellTiter-Glo luminescence; at 10 µM; stronger effect = higher value
[12] = growth suppression of beta-catenin knockout HCT116, pilot screen, human colon tumor cells (AID 823;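 active = cell viability at or below a set limit in both duplicate runs, the limit being the all-compound median minus 4 SD, cut at about 23% in these data, passing the limit was not always enough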;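 note: 0% = wells killed by 20 µM Hyamine and 100% = untreated DMSO cell wells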); conditions: CellTiter-Glo, 60 h, at 10 µM, stronger effect = lower value
[13] = growth suppression of PTEN-deleted HCT116, pilot screen, cell-based, HCT116 clonal line, CellTiter-Glo (AID 824;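 active = viability at or below 27.92% in each of two runs, the all-compound median minus 4 SD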;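 note: 0% = 20 µM Hyamine control and 100% = vehicle cell control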); conditions: 60 h, at 10 µM, stronger effect = lower value
[14] = inhibitors of the yeast RAM network, pilot screen, dse1pr::URA3 reporter, 5-FOA selection (AID 869;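 active = inhibition over a set limit, the all-compound mean plus 3 SD, in both replicate runs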;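 note: 0% = DMSO wells with no growth and 100% = 10 µM 1-NA-PP1 with full growth; RAM network block rescues cells from 5-FOA so hits raise OD615 growth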); conditions: S. cerevisiae dse1pr::URA3 5-FOA growth, OD615, 2 d; at 10 µM; stronger effect = higher value; strain carries analog-sensitive mutant Cbk1 kinase
[15] = RAM signaling pathway blockade in yeast – S. cerevisiae, Pdr1DBD-CYC8 efflux-inhibited sensitized strain, primary screen (AID 1298;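 active = RAM network inhibition above 8.4% in each of two replicates, 3 SD over the compound average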;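 note: 0% = DMSO untreated cells without growth and 100% = 10 µM 1-NA-PP1 full growth; higher means more yeast growth rescued from 5-FOA killing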); conditions: S. cerevisiae cbk1-as DSE1-URA3 strain, 5-FOA growth OD615, 2 d; at 50 µM; stronger effect = higher value
[16] = H69AR cells + 2 uM doxorubicin, measured here: viability with 2 uM doxorubicin, stronger effect = lower value
[17] = H69AR cells, compound alone cytotoxicity

O=C(NCc1ccco1)C1CCN(c2ccc(N3CCOCC3)nn2)CC1
inactive: Her2 level [2] 120% | viability [3] 86.5% | viability [4] 91.4% | viability [5] 83.6% | differential viability (reversal) ([6]; H69AR cells + 2 uM doxorubicin) 2.94% | inhibition [7] -0.53% | inhibition [8] -0.83% | growth inhibition [9] 0.41% | growth inhibition [10] 5.46% | viability increase [11] -3.71% | viability [12] 95.2% | viability [13] 97.3% | inhibition [14] 0.935% | RAM network inhibition [15] 4.7%
86.5%: viability [1]
80.6%: viability [6, 16]
83.6%: viability [6, 17]

NC(=O)c1cccc2c1C(=O)N(C1CCCCC1)C2
88.9%: viability [6, 17]
inactive: Her2 level [2] 99.5% | viability [3] 109% | viability [4] 76% | viability [5] 88.9% | differential viability (reversal) ([6]; H69AR cells + 2 uM doxorubicin) -2.49% | inhibition [7] -0.77% | inhibition [8] -1.33% | growth inhibition [9] -7.48% | growth inhibition [10] -4.63% | viability increase [11] -0.58% | viability [12] 101% | viability [13] 95.3% | inhibition [14] 0.59% | RAM network inhibition [15] 3.36%
91.4%: viability [6, 16]
109%: viability [1]

CC1CCN(c2oc(-c3ccccc3F)nc2C#N)CC1
82%: viability [1]
inactive: Her2 level [2] 95% | viability [3] 82% | viability [4] 78.7% | viability [5] 92% | differential viability (reversal) ([6]; H69AR cells + 2 uM doxorubicin) 7.56% | inhibition [7] -2.27% | inhibition [8] 2.79% | growth inhibition [9] -14.9% | growth inhibition [10] -13.1% | viability increase [11] 0.34% | viability [12] 89.4% | viability [13] 88.9% | inhibition [14] 0.425% | RAM network inhibition [15] 2.79%
84.5%: viability [6, 16]
92%: viability [6, 17]

CCn1cc(C2=NOC(C(=O)Nc3c(C)nn(Cc4ccc(F)cc4)c3C)C2)c(C)n1 (centres undefined)
76.5%: viability [1]
87.1%: viability [6, 16]
inactive: Her2 level [2] 86.5% | viability [3] 76.5% | viability [4] 86.2% | viability [5] 88.2% | differential viability (reversal) ([6]; H69AR cells + 2 uM doxorubicin) 1.12% | inhibition [7] -1.41% | inhibition [8] 1.67% | growth inhibition [9] -11.1% | growth inhibition [10] 2.07% | viability increase [11] 1.43% | viability [12] 95.2% | viability [13] 103% | inhibition [14] 1.9% | RAM network inhibition [15] 1.61%
88.2%: viability [6, 17]

CCC(C)(C(=O)NC1CCCC1)N(Cc1cccs1)C(C)=O (centres undefined)
inactive: Her2 level [2] 83.5% | viability [3] 120% | viability [4] 102% | viability [5] 96.9% | differential viability (reversal) ([6]; H69AR cells + 2 uM doxorubicin) 6.71% | inhibition [7] -9.04% | inhibition [8] 5.08% | growth inhibition [9] -17.6% | growth inhibition [10] -23.3% | viability increase [11] -0.17% | viability [12] 108% | viability [13] 96.3% | inhibition [14] 0.55% | RAM network inhibition [15] 4.23%
90.2%: viability [6, 16]
120%: viability [1]
96.9%: viability [6, 17]

COc1cc(NC(=O)c2nccnc2C(=O)O)cc(OC)c1
98%: viability [1]
90.6%: viability [6, 16]
109%: viability [6, 17]
inactive: Her2 level [2] 107% | viability [3] 98% | viability [4] 95.7% | viability [5] 109% | differential viability (reversal) ([6]; H69AR cells + 2 uM doxorubicin) 18.3% | inhibition [7] -7.6% | inhibition [8] -2.3% | growth inhibition [9] -8.21% | growth inhibition [10] -1.48% | viability increase [11] -1.6% | viability [12] 96.1% | viability [13] 95% | inhibition [14] 2.17% | RAM network inhibition [15] -0.31%

Cc1nn(C(=O)c2ccc3c(c2)OCO3)c(N)c1-c1ccccc1
102%: viability [1]
inactive: Her2 level [2] 95% | viability [3] 102% | viability [4] 98.3% | viability [5] 94.2% | differential viability (reversal) ([6]; H69AR cells + 2 uM doxorubicin) 9.75% | inhibition [7] -1.47% | inhibition [8] 2.13% | growth inhibition [9] 3.15% | growth inhibition [10] 5.03% | viability increase [11] -2.76% | viability [12] 99.2% | viability [13] 98.2% | inhibition [14] 0.585% | RAM network inhibition [15] 1.02%
94.2%: viability [6, 17]
84.5%: viability [6, 16]

CCN(C(=O)c1cc(Cl)ccc1OC)c1ccccc1
101%: viability [6, 16]
91.5%: viability [1]
103%: viability [6, 17]
inactive: Her2 level [2] 110% | viability [3] 91.5% | viability [4] 95.6% | viability [5] 103% | differential viability (reversal) ([6]; H69AR cells + 2 uM doxorubicin) 2.06% | inhibition [7] 1.04% | inhibition [8] -10.3% | growth inhibition [9] -16.1% | growth inhibition [10] -19.6% | viability increase [11] -2.05% | viability [12] 89.5% | viability [13] 90% | inhibition [14] 2.85% | RAM network inhibition [15] 3.26%

O=C(Nc1ccc(N2C(=O)C3C4C=CC(C4)C3C2=O)cc1)Nc1nncs1 (centres undefined)
85.6%: viability [6, 16]
87.8%: viability [6, 17]
inactive: Her2 level [2] 108% | viability [3] 92% | viability [4] 96.2% | viability [5] 87.8% | differential viability (reversal) ([6]; H69AR cells + 2 uM doxorubicin) 2.15% | inhibition [7] -3.47% | inhibition [8] 0.83% | growth inhibition [9] -7.11% | growth inhibition [10] 6.49% | viability increase [11] -1.28% | viability [12] 97.6% | viability [13] 95.3% | inhibition [14] 0.53% | RAM network inhibition [15] 3.5%
92%: viability [1]

Cc1ccc(-n2c3c(cc(C(=O)NC4CCSC4=O)c2=O)C(=O)CC(C)(C)C3)cc1 (centres undefined)
101%: viability [1]
85.3%: viability [6, 17]
70.7%: viability [6, 16]
inactive: Her2 level [2] 99.5% | viability [3] 101% | viability [4] 85.4% | viability [5] 85.3% | differential viability (reversal) ([6]; H69AR cells + 2 uM doxorubicin) 14.6% | inhibition [7] -1.69% | inhibition [8] -0.67% | growth inhibition [9] -1.71% | growth inhibition [10] -9.19% | viability increase [11] -2.78% | viability [12] 99.1% | viability [13] 101% | inhibition [14] 2.32% | RAM network inhibition [15] 4.09%

NC(=O)C1CCN(C(=O)c2cc3n(n2)C(C(F)(F)F)CC(c2ccco2)N3)CC1 (centres undefined)
inactive: Her2 level [2] 99.5% | viability [3] 84% | viability [4] 104% | viability [5] 85% | differential viability (reversal) ([6]; H69AR cells + 2 uM doxorubicin) -0.83% | inhibition [7] -0.93% | inhibition [8] -4.67% | growth inhibition [9] -7% | growth inhibition [10] -1.27% | viability increase [11] -1.57% | viability [12] 97% | viability [13] 97.4% | inhibition [14] 2.2% | RAM network inhibition [15] 0.98%
84%: viability [1]
85.8%: viability [6, 16]
85%: viability [6, 17]

CCn1cc(SCC(=O)Nc2cc(C)on2)c2ccccc21
inactive: Her2 level [2] 84% | viability [3] 110% | viability [4] 89.4% | viability [5] 84% | differential viability (reversal) ([6]; H69AR cells + 2 uM doxorubicin) 3.56% | inhibition [7] -4.13% | inhibition [8] -1.15% | growth inhibition [9] -5.85% | growth inhibition [10] -7.99% | viability increase [11] 1.09% | viability [12] 92.3% | viability [13] 92.3% | inhibition [14] 1.87% | RAM network inhibition [15] 2.85%
110%: viability [1]
80.5%: viability [6, 16]
84%: viability [6, 17]
